The source of these data is PubChem BioAssay AID485297 (National Center for Advancing Translational Sciences (NCATS), 2010).

The campaign covered roughly 320,000 compounds. About 9,100 (2.8%) were called active. Where a call stands in place of a potency, no number is given. Another 3% or so got no clear call; they are omitted. Calls come from the whole dose curve; as a rule, active = well fitted activation curve with a large enough effect; inconclusive = small, poorly fitted or top-dose-only effect; inactive = no such curve, though single readings can be large or run the other way. Many of the other results were omitted from the sample, so actives are more common in it than they were.
Potency is the fitted concentration of half-maximal effect.

A short description of this experiment: qHTS Assay for Rab9 Promoter Activators. Note: nearly all actives have a fitted effect of over 60% in size. The settings on record: Huh7 Rab9 promoter-luciferase reporter, luminescence, 24 h; series mostly up to 9.22 µM. The text has this:
NIH Chemical Genomics Center [NCGC] NIH Molecular Libraries Probe Production centers Network [MLPCN] MLPCN Grant: MH089537-01 Assay Submitter (PI): Yiannis A. Ioannou NCGC Assay Overview: Niemann Pick Type C (NPC) is a rare neurodegenerative lipidosis that is characterized by lipid storage in the endosomal/lysosomal system. Treatment modalities for this devastating disease are currently non-existent due to the severe obstacles associated with accessing the central nervous system with proteins or genes (Ioannou, 2000). We have developed a new paradigm, termed "Orphan Receptor Bypass Therapy" (ORByT), to address these disorders. This paradigm posits the existence of endogenous "suppressor" proteins whose expression can dramatically improve LSD pathogenesis. The goal is the identification/discovery of small chemical compounds that can modulate the expression of these proteins and provide a new treatment modality for these devastating disorders. One such protein whose overexpression reverses aspects of the NPC phenotype is Rab9. We have developed and optimized a cell based luciferase reporter assay in 1536 well format for the identification of up-regulators of the Rab9 promoter.
The Rab9 promoter is cloned in front of the luciferase reporter gene, therefore […] promoter activation results in luciferase expression. Frozen stock of the Rab9 promoter transfected Huh7 cells were obtained from the laboratory of Dr. Yiannis Ioannou (The Mount Sinai School of Medicine, New York, NY). Cells were propagated and maintained at NCGC in medium containing RPMI-1640 supplemented with 10% FBS, 2mM L-glutamine, and 50ug/ml penicillin/streptomycin. Cells were harvested in and plated for assays in OP-MEM I reduced-serum medium supplemented with 10% FBS. The Amplite luciferase reporter gene assay kit was purchased from ABD Bioquest and prepared/stored according to manufacturers recommendations. qHTS Assay Setup: 1.Dispensed 5ul of Huh7 cells stably expressing Rab9-luciferase at a density of 1500 cells per well 1536-well plates. 2.Incubate cells at 37C, 5% CO2, and 95% humidity for 2 hours. 3.Transferred 23nl per well of compound in DMSO solution. 4.Incubated at 37C, 5% CO2, and 95% humidity for 24 hours. 5.Dispensed 3ul per well of Amplite reagent(ABD Bioquest) per well. 6.Incubate at ambient for 10 minutes. 7.Read using the luminescence protocol on the ViewLux plate reader (Perkin Elmer).
Background: In qHTS, concentration-response curves come from the screen itself.
`O=C(Nc1ccc(C(F)(F)F)cc1)c1cccc(-n2cnnn2)c1`: the Potency entry was “inactive”.
Regarding `O=C(CSc1nnc(COc2ccc(Cl)cc2)n1Cc1ccco1)N1CCNC1=O`, the Potency result is “inactive”.
Then `Cc1nn(-c2ccc([N+](=O)[O-])cc2)c(N)c1-c1ccccc1`, with 1260 nM (active).
In the case of `CN(CC(=O)Nc1ccc(OC(F)(F)F)cc1)C(=O)C1CCC1` it was “inactive”; in that of `Cc1occc1-c1nnc(SCC(=O)NC2(C#N)CCCC2)n1C`, “inactive”; in that of `O=C(Nc1ccc2c(c1)OCCO2)C1CCCC1`, “inactive”.
Turning to `O=C(Nc1ccc2c(c1)OCCO2)C1CCCN(c2ncccn2)C1` (stereo unspecified), the Potency is 316 nM (active).
Then `CN1CCC(N(C)S(=O)(=O)c2ccc(NC(=O)c3cccc(C#N)c3)cc2)CC1`, with “inactive”; and `CO[C@H]1[C@@H]2C=CO[C@@H](O[C@H]3O[C@@H](CO)[C@H](O)[C@@H](O)[C@@H]3O)[C@@H]2[C@@]2(CO)O[C@@H]12`, with “inactive”; and `CCCC(=O)Nc1nc2ccc(NC(=O)c3c(F)c(F)c(OC)c(F)c3F)cc2s1`, with “inactive”.
Then `Cc1ccc(C(=O)NNC(=O)c2ccc3c(c2)OCCO3)cc1`, with 3980 nM (active); and `COc1ccc(/C=N/S(=O)(=O)c2ccccc2)cc1OC`, with “inactive”; and `Cn1c(COc2ccc(Cl)cc2)nc2ccccc2c1=O`, with “inactive”.
Then `Cc1cccc(NC(=O)c2ccccc2NC(=O)C(C)(C)C)n1`, with “inactive”.
Consider `Cc1occc1C(=O)Nc1nnc(C2CCCCC2)s1`, for which the Potency was 2820 nM (active).
Then `CCOC(=O)CC1(NC(=O)c2cc(COc3cncc(Cl)c3)on2)CCCCC1`, with “inactive”; and `COC(=O)c1ccc(COC(=O)CNC(=O)c2cccc(OC)c2)o1`, with “inactive”.
Take `COc1ccc(S(=O)(=O)N2CCN(CC(=O)NCC3(N4CCOCC4)CCCCC3)CC2)cc1`: the Potency result is “inactive”.
In the case of `CS(=O)(=O)c1ccc2nc(NC(=O)c3ccc(Cl)nc3)sc2c1` it was “inactive”; in that of `Cc1ccc(NC(=O)O/N=C/c2cccc([N+](=O)[O-])c2)cc1`, “inactive”.
Then `Cc1c(C(=O)Nc2cccc(-c3nnc4n3CCCCC4)c2)oc2ccccc12`, with “inactive”; and `COc1ccc(CCNC(=O)COC(=O)C2CC2C)cc1` (stereo unspecified), with “inactive”.
Regarding `Cc1ccc(S(=O)(=O)c2nc(NCCCn3ccnc3)sc2Cl)cc1`, the Potency entry was “inactive”.
As for `COc1cccc2cc(C(N)=O)/c(=N\NC(=O)c3ccccc3)oc12`, the Potency is 3550 nM (active).
Turning to `O=C(CCNC(=O)c1ccc(Cl)cc1)NC1CCCc2ccccc21` (stereo unspecified), the Potency entry is “inactive”.
Then `CCOC(=O)[C@H]1[C@H]2COc3ccc(C)cc3[C@@H]2N2C(=O)CN(Cc3ccc(F)cc3)C(=O)[C@@]12C`, with “inactive”.
For `Cc1ccc(SCCC(=O)Nc2cc(C)on2)cc1`, the Potency result was “inactive”.
Then `COC(=O)c1ccc(-c2c(-c3ccccc3)ncc3cc(OC)c(OC)cc23)cc1`, with “inactive”.
In the case of `Nc1nc(COC(=O)CCC(=O)c2ccc(Cl)cc2)nc(Nc2ccccc2)n1`, the Potency result was “inactive”.
Then `Cc1cc(C)nc(Nc2cc([N+](=O)[O-])ccc2C)n1`, with “inactive”; and `Cc1ccc(C(=O)Cc2nnc(C)s2)cc1`, with 2820 nM (active); and `COc1cc(C(=O)NCC(c2ccco2)N2CCCC2)ccc1OCc1ccccc1` (stereo unspecified), with “inactive”.
In the case of `Cc1cccc(C)c1NC(=O)C(Cl)C(=O)c1ccccc1` (stereo unspecified) it was “inactive”; in that of `CC1CC1C(=O)OCC(=O)Nc1cccc(F)c1` (stereo unspecified), “inactive”.
Then `O=C1N/C(=N\N=C\c2ccco2)SC1Cc1ccc(F)cc1` (stereo unspecified), with “inactive”; and `CCOc1ccc(NC(=O)Nc2cc(C)on2)cc1`, with 1120 nM (active).
Consider `O=C(COC(=O)c1ccc(O)cc1O)NNC(=O)c1cccs1`, for which the Potency result was “inactive”.
Then `CCCc1ccc(-c2csc(NC(=O)Cc3cccs3)n2)cc1`, with “inactive”.
In the case of `COc1cc(/C=N/O)ccc1OCc1ccc([N+](=O)[O-])cc1` it was 2000 nM (active).
On to `O=C(C(=O)N1CCc2ccccc2C1)N1CCc2ccccc2C1`, for which the Potency result is “inactive”.
On to `Cn1c(-c2ccco2)nc2cc3ccccc3cc21`, for which the Potency was 3980 nM (active).
In the case of `Nc1nonc1C(=O)NCCc1ccccc1` it was “inactive”; in that of `Cc1cccc(N(C)C(=O)CN2C(=O)COc3ccc(S(=O)(=O)N4CCCCCC4)cc32)c1`, “inactive”; in that of `Cc1ccc(CC(=O)Nc2ccc(S(=O)(=O)N3CCOCC3)cc2)cc1C`, “inactive”.
Then `CCCNC(=O)CCc1c(C)nc2c(c(C)nn2-c2ccc(C)cc2)c1C`, with “inactive”; and `O=C(CN1C2=NCCN2c2ccccc21)c1cccs1`, with “inactive”; and `CCOc1ccc(OCc2cccc(C(=O)N(CC)CC)c2)cc1`, with 141 nM (active).
Take `CCCN(CC(=O)NC(=O)NC1CCCCC1)CC(=O)Nc1cc(Cl)ccc1Cl`: the Potency result was “inactive”.
In the case of `CCC1(CC)NC(=O)N(CC(=O)OCC(=O)c2cc(C)c(C)cc2C)C1=O` it was “inactive”.
In the case of `CC(C)C[C@H](NC(=O)[C@H](O)[C@H](N)Cc1ccccc1)C(=O)O` it was “inactive”; in that of `O=C(CCNC(=O)c1ccccc1Cl)NCc1ccco1`, “inactive”.
